In the library only some 3.5% were active in any assay of this set; here they are far more common.
TEAD-YAP block: TEAD-YAP interaction inhibition; HEK-TIYL cells, TEAD-Gal4/YAP UAS-luciferase luminescence; inhibition, % at 9.12 µM; 640,000 compounds, 1.4% hits; AID 1259422; in the data active = inhibition above about 32%;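 also: 0% = median of test compound wells and 100% = reference inhibitor wells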
FBW7 activator: human FBW7 E3 ligase activation, primary screen; Q969H0; normalized activity (activation), % at 26.1 µM; 650,000 compounds, 0.13% hits; AlphaScreen FBW7–phospho-cyclin E peptide binding, activator screen; AID 1259310; in the data active = normalized activity above about 1.9%;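 also: purified mutant Fbw7 with reduced substrate affinity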
Target sequence (Q969H0 whole entry, looked up): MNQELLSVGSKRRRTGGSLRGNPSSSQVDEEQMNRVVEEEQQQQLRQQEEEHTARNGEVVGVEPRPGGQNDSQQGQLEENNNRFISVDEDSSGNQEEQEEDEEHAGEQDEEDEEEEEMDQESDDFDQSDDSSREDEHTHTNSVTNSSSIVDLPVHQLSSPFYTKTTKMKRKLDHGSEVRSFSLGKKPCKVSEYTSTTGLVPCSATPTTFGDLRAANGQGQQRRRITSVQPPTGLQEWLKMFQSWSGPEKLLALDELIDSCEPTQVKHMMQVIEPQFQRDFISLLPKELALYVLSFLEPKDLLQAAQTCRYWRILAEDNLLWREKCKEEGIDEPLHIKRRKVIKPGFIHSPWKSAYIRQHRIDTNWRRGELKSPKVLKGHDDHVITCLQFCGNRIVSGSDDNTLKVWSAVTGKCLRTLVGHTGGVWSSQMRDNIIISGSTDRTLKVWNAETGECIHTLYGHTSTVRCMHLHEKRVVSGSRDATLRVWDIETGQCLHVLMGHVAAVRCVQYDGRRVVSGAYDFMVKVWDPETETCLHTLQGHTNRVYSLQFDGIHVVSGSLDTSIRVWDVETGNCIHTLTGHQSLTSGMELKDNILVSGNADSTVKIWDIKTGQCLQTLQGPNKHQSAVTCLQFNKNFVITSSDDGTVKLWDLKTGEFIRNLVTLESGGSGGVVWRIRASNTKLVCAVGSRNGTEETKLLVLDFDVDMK
MITF inh: human MITF inhibition, primary screen. O75030. AlphaScreen MITF homodimerization, bead proximity signal. inhibition, % at 2.6 µM. 650,000 compounds, 0.91% hits. AID 1259374; in the data active = inhibition above about 50%;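 also: 0% = vehicle wells with protein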
GPR151 activ: activators of human GPR151 | Q8TDV0 | PathHunter beta-arrestin GPR151 cells, luminescence | activation, % at 11.2 µM | 650,000 compounds, 1% hits | AID 1508602; in the data active = activation above about 4.9%;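 also: 0% = median of compound wells and 100% = cells with positive control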
Numbers without * were called inactive.

SMILES	TEAD-YAP block	FBW7 activator	MITF inh	GPR151 activ
CCCCS(=O)(=O)CC(COC(=O)c1ccccc1)S(=O)(=O)CCCC (configuration not stated)	33*	0	11	0
O=C(c1ccc(OCc2ccccc2)cc1)N1CCCC1	84*	0	14	-9
N#CC(NC(=O)c1ccc(Cl)cc1)=C(Cl)Cl	37*	1	32	-1
O=C(CSc1nnnn1C1CCCCC1)c1ccccc1	-1	0	5	0
COc1ccc(CCNC(=O)CCNC(=O)c2ccc(Br)o2)cc1OC	4	0	7	0
O=C1OC(c2ccc([N+](=O)[O-])cc2)=N/C1=C\c1ccccc1	-4	0	9	-1
COc1cc(/C=C(/C#N)C(=O)Nc2cccc(C)c2)cc(Br)c1O	3	0	-4	-1
OCCC1CCCCN1c1ccnc2c(-c3cccc(Cl)c3)cnn12 (configuration not stated)	90*	0	-7	0
Cc1nc(N(C)c2ccc(C(C)C)cc2)c2c(C)c(C(=O)N3CCN(c4ccccc4)CC3)sc2n1	-4	0	-3	0
O=[N+]([O-])c1cccc(C(Nc2ccccn2)c2ccc3cccnc3c2O)c1 (configuration not stated)	79*	0	14	-1
CCC(C)NC(=O)c1ccc2nc(NC(=O)c3cc([N+](=O)[O-])cc([N+](=O)[O-])c3)sc2c1 (configuration not stated)	9	0	1	1
NS(=O)(=O)c1ccc(Nc2nccc(-c3ccccc3)n2)cc1	-16	0	-5	-1
O=C(Cn1nnc(-c2ccccc2)n1)N/N=C/c1cc(Cl)ccc1O	-1	0	57*	0
Cn1nc(CC(=O)Nc2cccc(C(F)(F)F)c2)c2ccccc2c1=O	42*	0	1	3
CS(=O)(=O)N(Cc1cccnc1)C1CCN(Cc2ccncc2)CC1	7	0	-2	1
O=C(CCl)Nc1ccc(OC(F)F)cc1	35*	0	11	0
CCCOc1ccc(C2C(C(=O)OC)=CN(CCOC)C=C2C(=O)OC)cc1	-8	2.1*	-11	3
Nc1c(N=Nc2ccc(-c3ccc(N=Nc4cc(S(=O)(=O)O)c5ccccc5c4N)cc3)cc2)cc(S(=O)(=O)O)c2ccccc12	2	-1	23	-4
COC(=O)c1nc2n(n1)C(c1cc(OC)c(OC)c(OC)c1)C=C(c1cccs1)N2 (configuration not stated)	52*	0	-1	0
CCOc1ccccc1-c1cc(C(=O)N/N=C(/C)c2ccccc2)[nH]n1	50*	0	9	0
Cc1ccc(/C=C/C(=O)Nc2ccc(S(=O)(=O)Nc3onc(C)c3C)cc2)o1	0	0	-3	-1
Cc1cc(C(=O)COC(=O)c2cccs2)c(C)n1Cc1cccs1	53*	0	14	-1
CN(C(=O)c1nccc2ccccc12)c1nc2c(s1)CCc1occc1-2	-26	0	8	-1
CCC(C)C(=O)NCc1nnc2n1CCN(Cc1ccc(-c3cccc(Cl)c3)o1)CC2 (configuration not stated)	3	0	5	-1
Cc1cc(=O)[nH]c2nnc(SCC(=O)NCc3ccc4c(c3)OCO4)n12	8	1	13	-2
SMILES	TEAD-YAP block	FBW7 activator	MITF inh	GPR151 activ
COc1ccc(-c2nc3ccccc3n2C)cc1	32*	0	12	-8
COc1cccc(NC(=O)CN2CCN(Cc3nc(-c4ccc(F)cc4)cs3)CC2)c1	33*	0	15	4
CCCCc1ccc(NC(=O)c2ccc(N(C)S(C)(=O)=O)cc2)cc1	35*	0	-10	0
CCCc1cc(N2CCN(c3ccc(OC)cc3)CC2)n2cnnc2n1	42*	0	-5	0
COc1ccc(C(=O)Nc2ccc3sc(C)nc3c2)cc1	-23	0	9	-1
Cc1cc(OCC(=O)Nc2nccs2)ccc1C(C)C	61*	0	-4	-1
CCOC(=O)c1[nH]c(C)c(CNc2cc(OC)ccc2OC)c1C	50*	0	12	0
COc1ccccc1C(=O)Nc1cccc(N2CCC(NCCc3ccco3)CC2)c1	44*	0	3	0
Nc1ccc(NC(=O)c2nc[nH]c2C(=O)O)cc1	6	-2	86*	0
COc1ccc(-c2csc(CN3CCN(C(=O)c4ccc(F)c(F)c4)CC3)n2)cc1	50*	0	2	0
CC(C)CCOc1ccc(C(=O)NCCCCCC(=O)O)cc1	38*	0	2	-1
COc1ccc(-c2ccc(N)cc2)cc1	-49	0	3	-1
Oc1ccccc1CNc1ccc2c(c1)OCCO2	-19	0	5	0
CCOC(=O)c1ccc(Nc2cc(C)nc3c(C)cc(C)cc23)cc1	47*	0	1	-1
C/C=C/COC(=O)C1=C(C)NC(=O)NC1c1ccc(Cl)cc1Cl (configuration not stated)	64*	0	5	0
COc1cc(Nc2cc(N3CCC(C)CC3)c3noc4c3c2C(=O)c2ccccc2-4)cc(OC)c1OC	43*	0	39	3
CCN(CC)C(=O)C1CCCN(c2nc(NCc3nc4ccccc4[nH]3)c3ncn(-c4ccccc4)c3n2)C1 (configuration not stated)	72*	0	7	0
Cc1ccc(-c2noc(CCC(=O)NC3CCCC3)n2)cc1	-1	1	31	-2
CCCN(CCC)CCCNC(=O)C1c2ccccc2C(=O)N(C)C1c1cccs1 (configuration not stated)	4	0	-15	0
S=c1[nH]c2cc(Cl)ccc2n1C1CCCCC1	2	3.1*	-8	-1
COC(=O)c1cnn2c(C)c(Cc3ccc(C)cc3)c(C)nc12	43*	0	5	1
CNC(=O)c1ccccc1Nc1cc(Nc2ccc3c(c2)CC(=O)N3)ncc1C(F)(F)F	51*	0	16	0
O=C(CSc1ccc2nnc(-c3ccc(F)cc3)n2n1)N1CCc2ccccc21	5	1	14	1
CCN(CC)S(=O)(=O)c1ccc(N/N=C/c2ccc(O)c(OC)c2)nc1	-6	0	7	2
CC(=O)Oc1cccc(/C=c2\sc3ncnn3c2=O)c1	-1	0	23	-1
SMILES	TEAD-YAP block	FBW7 activator	MITF inh	GPR151 activ
COc1ccc(-c2noc(NCc3ccccc3)n2)cc1OC	-3	0	4	-1
O=C(c1ccc(S(=O)(=O)N2CCCC2)cc1)N1CCN=C1SCc1ccccc1	4	0	10	0
O=C(NCc1cccs1)c1ccc(OCc2ccc3ccccc3n2)cc1	-20	0	4	0
Cc1c(Cl)cccc1NC(=O)C1CCN(C(=O)Cc2ccccc2)CC1	4	0	-1	0
COC(=O)CCNc1ncnc2scc(-c3ccc(C)cc3)c12	36*	0	1	3
COc1ccc(N(/C=C2\Sc3ccccc3C2=O)C(=O)c2ccc(C)cc2)cc1	41*	0	-7	-9
COc1ccc(-c2csc3ncnc(NCCCO)c23)cc1	28	0	8	1

Compound activity deposited in PubChem by The Scripps Research Institute Molecular Screening Center.
